Test results published in PubChem BioAssay (NCATS).
Values joined by “and” are separate entries in the source; they are usually repeats but may differ in a detail not shown here. Identical values can stand only once. Results filed as inconclusive are left out. Entries that show only a call come without a potency. Some compounds were tested as several samples or in several runs, with calls that do not always agree. Active and inactive are the calls of the source. Unless noted, the call rests on the fitted dose curve; in most records, active means well fitted curve in the direction sought with a large enough effect; inconclusive means small, poorly fitted or top-dose-only effect, or another doubt; inactive means no such curve, though single readings can be large; an effect the other way counts as inactive or inconclusive.

Legend:
[1] = High-throughput drug toxicity screening in the BPDCN cell line Gen2.2 (AID 1224824; call rule not given here;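 further: cells exposed to compounds for 48 h before reading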); settings: Gen2.2 BPDCN cells; at 45.8 µM (top of the series) unless noted
Summary of the method: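 Gen2.2 cells, 500 per well in phenol red-free RPMI with 10% FBS, exposed to compounds 48 h at 37 C, 5% CO2; viability by CellTiter-Glo luminescence. Percent activity scaled to DMSO (100%) and 9.2 uM bortezomib final (0%).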

[2] = High-throughput drug toxicity screening in the BPDCN cell line Cal-1 (AID 1224825; call rule not given here); settings: Cal-1 BPDCN cell viability, qHTS; at 45.8 µM (top of the series) unless noted
Summary of the method: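 Viability of the BPDCN line Cal-1 is measured as ATP-based luminescence (CellTiter-Glo) following 48 h incubation with compounds. Percent activity uses DMSO-treated wells as 100% and 9.2 uM bortezomib as 0%.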

[3] = qHTS assay for measurement of the activity of small molecule inhibitors on Zika virus induced Caspase-3 activity in human iPSC derived neural progenitor cells (hNPCs) (AID 1224857); further: nearly all actives have a fitted effect of over 65% in size; further: potency means the concentration at half of the fitted maximal effect
Summary of the method: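 hNPCs seeded 350 cells/well, cultured 16–20 h; compounds added 1 h before ZIKV (2 FFU/cell), 37 C 6 h. Caspase-Glo 3/7 luminescence after 30 min RT; % inhibition from induction scaled to uninfected (0%) and infected (100%) wells.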

[4] = qHTS assay for measurement of the activity of small molecule inhibitors on Zika virus induced Caspase-3 activity in human astrocytoma cells (AID 1224859); further: potency means the concentration at half of the fitted maximal effect
Summary of the method: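 Luminescence read-out (Caspase-Glo 3/7, 30 min RT) of caspase activity in SNB-19 cells infected 6 h with ZIKV, 2 FFU/cell, after 1 h compound pretreatment; % inhibition from induction normalised to uninfected (0%) and infected (100%) wells.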

[5] = qHTS Screen of the MIPE 4.0 Collection Against Ewings Sarcoma (RDES) (AID 1259252); further: nearly all actives have a fitted effect of over 35% in size; further: potency means the concentration at half of the fitted maximal effect
Summary of the method: (§1)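 Compound titrations go onto adherent log-phase cells 4 h after seeding, incubate 48 h at 37C, then CellTiter-Glo luminescence reports viability relative to DMSO and cell-free controls.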

[6] = qHTS Screen of the MIPE 4.0 Collection Against Ewings Sarcoma (TC71) (AID 1259253); further: nearly all actives have a fitted effect of over 40% in size; further: potency means the concentration at half of the fitted maximal effect
Summary of the method: as §1

[7] = qHTS Screen of the MIPE 4.0 Collection Against Ewings Sarcoma (EW8) (AID 1259255); further: nearly all actives have a fitted effect of over 35% in size; further: potency means the concentration at half of the fitted maximal effect
Summary of the method: as §1

[8] = qHTS Screen of the MIPE 4.0 Collection Against Ewings Sarcoma (TC32) (AID 1259256); further: nearly all actives have a fitted effect of over 45% in size; further: potency means the concentration at half of the fitted maximal effect
Summary of the method: as §1

[9] = qHTS assay to identify small molecule inhibitors of chordoma cells - UCH-1 (AID 1259355); further: nearly all actives have a fitted effect of over 55% in size
Summary of the method: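 A 48hr growth-inhibition format: each drug tested at 15 concentrations together with added auranofin, camptothecin, doxorubicin, rubitecan and topotecan, with cell viability quantified as CellTiter-Glo luminescence.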

SMILES	cell viability, % of control (lower = more cytotoxic) [1] [%]	viability (% of control) [2] [%]	Potency [3]	Potency [4]	Potency [5]	Potency [6]	Potency [7]	Potency [8]	Potency [9]
Nc1nc2c(ncn2COCCO)c(=O)[nH]1	126	34.4	inactive	inactive	inactive	inactive	inactive	inactive	inactive
CCCc1nn(C)c2c(=O)[nH]c(-c3cc(S(=O)(=O)N4CCN(C)CC4)ccc3OCC)nc12	91.7	81.8	inactive	inactive	14.8 µM (active)	13.2 µM (active)		5.26 µM (active)	
Cc1n[nH]c(C)c1Cc1sc2c(c1C(=O)N1C[C@H](O)CO1)c(=O)n(C)c(=O)n2CC(C)C	109	96.6	inactive	inactive	inactive	0.166 µM (active)	inactive	0.105 µM (active)	
Cn1c(=O)c(F)c(Nc2ccc(I)cc2F)c2c(=O)n(C[C@@H](O)CO)cnc21	18	33	inactive	inactive		inactive	inactive		
NC(=O)c1ccc(-c2nc(-c3ccc4c(c3)OCCO4)c(-c3ccccn3)[nH]2)cc1	607	102	inactive	inactive		23.5 µM (active)			
O=C(O)COCCN1CCN(C(c2ccccc2)c2ccc(Cl)cc2)CC1 (stereo unspecified)	178	124	inactive	inactive	inactive	inactive	inactive		inactive
CNC[C@H](O)c1cccc(O)c1	196	133	inactive	inactive	inactive	inactive	inactive	inactive	inactive
CCOc1cc(N2CCC(O)CC2)ccc1Nc1ncc2c(n1)N(C)c1ccccc1C(=O)N2C	6.39	2.19	inactive	inactive	20.9 µM (active)	16.6 µM (active)	23.5 µM (active)	16.6 µM (active)	
Cc1cc(SCc2sc(-c3ccc(C(F)(F)F)cc3)nc2C)ccc1OCC(=O)O	101	114	inactive	inactive	inactive	16.6 µM (active)		5.26 µM (active)	
CN1CCN(CCCN2c3ccccc3Sc3ccc(C(F)(F)F)cc32)CC1	55.3	77.3	inactive	inactive	10.5 µM (active)	10.5 µM (active)	23.5 µM (active)	14.8 µM (active)	
CCCCCCCc1ccc(CCc2cccc(O)c2C(=O)O)cc1	161	66.1	inactive	inactive		16.6 µM (active)			
O=c1n(CCCN2CCN(c3cccc(Cl)c3)CC2)nc2ccccn12	165	100	inactive	inactive	inactive	inactive	inactive	inactive	inactive
c1ccc(-c2nn3c(c2-c2ccnc4cc(OCCN5CCOCC5)ccc24)CCC3)nc1	857	73.1	inactive	inactive		18.7 µM (active)			
CCN(CC)CCCC(C)Nc1nc(C)cc(Nc2ccc3nc(C)cc(N)c3c2)n1 (stereo unspecified)	55.4	74.8	inactive	inactive		inactive			
COc1cc2nccc(Oc3ccc(NC(=O)NC4CC4)c(Cl)c3)c2cc1C(N)=O	10.1	5.43	inactive	inactive	0.833 µM (active)	1.05 µM (active)	0.469 µM (active)	1.05 µM (active)	
O=c1ncn2nc(Sc3ccc(F)cc3F)ccc2c1-c1c(Cl)cccc1Cl	98.9	45.3	inactive	inactive	20.9 µM (active)			inactive	
CC(C)C[C@H](NC(=O)[C@@H](O)[C@H](N)Cc1ccccc1)C(=O)O	103	38.3	inactive	inactive		26.4 µM (active)			
O=S(=O)(N=Cc1c(O)ccc2ccccc12)c1cccs1	98	45.4	inactive	inactive	0.105 µM (active)	1.66 µM (active)	7.43 µM (active)	0.372 µM (active)	
O=C(C=Cc1ccc(/C=C/C(=O)Nc2ccc(C3=NCCN3)cc2)cc1)Nc1ccc(C2=NCCN2)cc1	203	104	inactive	inactive	inactive	inactive	inactive	inactive	
O=C1[C@H](Cc2ccc(O)cc2)N2C(=O)CCN(C(=O)NCc3ccccc3)[C@H]2CN1Cc1cccc2ccccc12	6.07	31.2	inactive	inactive		2.96 µM (active)	2.64 µM (active)		
Cc1[nH]c(=O)c(C#N)cc1-c1ccc2nccn2c1	220	95.5	inactive and 7.43 µM (active)	inactive and 4.69 µM (active)		inactive	inactive		
Nc1nccc(-c2ccc3noc(-c4ccc(Cl)cc4)c3c2)n1	68.4	46.9	inactive	inactive	5.9 µM (active)			23.5 µM (active)	
OC(CCN1CCCCC1)(c1ccccc1)C1CC2C=CC1C2 (stereo unspecified)	127	107	inactive	inactive	inactive	inactive	inactive	inactive	
Cc1ccc(N(CC2=NCCN2)c2cccc(O)c2)cc1	80.5	22.6	inactive	inactive		14.8 µM (active)	inactive		
CC(C)NCC(O)COc1ccc(COCCOC(C)C)cc1 (stereo unspecified)	123	113	inactive	inactive		inactive	inactive		
C1COC(NC(C2CC2)C2CC2)=N1	33.1	53.6	inactive	inactive		inactive	inactive	inactive	
CCOc1ccc(Cc2cc([C@@H]3O[C@H](CO)[C@@H](O)[C@H](O)[C@@H]3O)ccc2Cl)cc1	55.1	19.9	inactive	inactive			inactive		
CCn1cc(C(=O)O)c(=O)c2cc(F)c(N3CCNC(C)C3)c(F)c21 (stereo unspecified)	176	107	inactive	inactive		inactive	inactive		inactive
